Compound activity: PubChem BioAssay, National Center for Advancing Translational Sciences (NCATS)
DT40 TDP1 CPT – DT40-hTDP1 cell growth loss with CPT; Potency, µM (top dose mostly 46.2 µM), for inactives: at the highest dose activity change, negative = growth inhibition, hits mostly inhibitors; 420,000 tested, 12% active; AID 686979; chicken DT40 Tdp1-/-;hTDP1 cells + 20 nM CPT, ATP luminescence, 48 h; note: potency is the fitted concentration of half-maximal effect; nearly all actives have a fitted effect of over 55% in size
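Chicken DT40 Tdp1-/- cells stably complemented with human TDP1 were seeded at 400 cells/well in medium containing 20 nM camptothecin, exposed to pin-transferred compounds, and grown at 37 °C for at least 48 hr. Viability was read as ATP luminescence.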
TDP1 cell noCPT – qHTS for Inhibitors of human tyrosyl-DNA phosphodiesterase 1 (TDP1): qHTS in cells in absence of CPT; Potency, µM (highest dose often 46.2 µM), for the others: at the top dose activity change, negative = growth inhibition, hits mostly inhibitors; DT40 Tdp1-/- hTDP1 cells, no CPT, ATP luminescence, 48 h; 420,000 tested, 15% active; AID 686978, 2013; note: potency is the fitted concentration of half-maximal effect; nearly all actives have a fitted effect of over 55% in size
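Chicken DT40 Tdp1-/- cells stably complemented with human TDP1 were seeded at 400 cells/well with DMSO in place of 20 nM camptothecin. After compound pinning, cells grew at least 48 hr at 37 °C; viability read by CellTiter-Glo luminescence.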
HT1080 IDH1KD tx – toxicity to HT-1080 IDH1 knockdown cells (counter line); 360,000 tested, 2% active; AID 686971; Potency, µM (top dose mostly 46.1 µM), for inactives: at the top dose activity, negative = toxicity, most hits filed as cytotoxic; HT-1080 IDH1 knockdown viability, ATP luminescence, 48 h;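 note: potency is the fitted concentration of half-maximal effect; 0% = DMSO wells and -100% = cell-free medium wells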
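After a 2 h attachment period, IDH1KD HT-1080 cells took pin-transferred compound for 48 h at 37 °C; ATP-based luminescence after 10 min room-temperature reagent incubation reported viability.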
HT1080-NT tox – kills 2HG-producing HT-1080-NT fibrosarcoma cells; HT-1080-NT fibrosarcoma viability, CellTiter-Glo ATP luminescence, 48 h; Potency, µM (doses to about 46.1 µM), for the others: top-dose activity, negative = less viability, hits mostly cytotoxic; 360,000 tested, 1.6% active;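 note: NT is the 2HG producing partner of a matched IDH1 knockdown line; potency is the fitted concentration of half-maximal effect; 0% = DMSO-treated cells and -100% = media-only wells without cells; nearly all actives have a fitted effect of over 55% in size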
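Read-out is CellTiter-Glo luminescence after 10 minutes at room temperature, following 48 hours' compound treatment of HT-1080-NT cells (750 cells/well, RPMI, 5% FBS, 37 degrees C).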
ALOX12 inh – ALOX12 (human) lipoxygenase inhibition | Potency, µM (series often up to 108 µM), without a hit: top-dose activity change, negative = inhibition, actives largely listed as inhibitors | purified 12hLO, xylenol orange hydroperoxide absorbance | AID 1671190 | P18054 | 580,000 tested, 1.1% active; note: potency is the fitted concentration of half-maximal effect
Target sequence (P18054 whole entry, looked up): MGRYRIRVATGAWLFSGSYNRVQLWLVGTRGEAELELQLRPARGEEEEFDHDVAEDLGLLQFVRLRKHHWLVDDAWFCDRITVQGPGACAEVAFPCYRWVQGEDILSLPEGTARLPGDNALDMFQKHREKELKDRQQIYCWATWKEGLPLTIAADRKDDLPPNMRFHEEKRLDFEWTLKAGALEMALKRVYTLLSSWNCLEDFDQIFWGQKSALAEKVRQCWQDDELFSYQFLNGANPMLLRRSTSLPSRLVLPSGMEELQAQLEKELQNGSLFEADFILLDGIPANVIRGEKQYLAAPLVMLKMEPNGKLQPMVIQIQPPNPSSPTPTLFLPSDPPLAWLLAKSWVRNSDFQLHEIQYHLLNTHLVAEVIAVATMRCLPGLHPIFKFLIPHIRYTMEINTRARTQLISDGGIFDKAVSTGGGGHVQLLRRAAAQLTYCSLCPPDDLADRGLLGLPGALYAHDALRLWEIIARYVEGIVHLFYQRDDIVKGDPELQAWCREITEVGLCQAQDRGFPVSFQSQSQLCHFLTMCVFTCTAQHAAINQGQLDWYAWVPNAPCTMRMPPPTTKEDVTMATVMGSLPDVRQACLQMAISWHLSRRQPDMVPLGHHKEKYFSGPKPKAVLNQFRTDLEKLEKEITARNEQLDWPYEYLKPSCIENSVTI
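Purified human 12hLO (150 nM final) in 25 mM Hepes, 0.01% Triton X-100, pH 7.0 was preincubated 15 min at room temperature with compound. Then 40 uM arachidonic acid was added, 30 min. Hydroperoxide was read by Fe-XO absorbance ratio 573/405 nm.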
IL1B secr inh – blocks inflammasome-driven IL-1 beta release. THP-1 LPS/ATP IL-1B secretion, AlphaLISA, 16 h; hits give low values. activity change, % at 57.5 µM. 360,000 tested, 4.7% active. AID 743279; in the data active = activity change below about -50%; inconclusive = mostly about -30% to -49%
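THP-1 cells pretreated 1 hr with compounds (up to 57.5 uM final), then stimulated with LPS (250 ng/mL final) plus ATP (1.25 mM final); secreted IL-1B measured by AlphaLISA after 16 hr, decreased signal indicating inhibition.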
The depositor's hits bear a star; i = inactive; u = inconclusive; x = not tested or not shown; [ ] = remark or other dose. This excerpt belongs to a sample that is enriched for hits. Unless noted, calls come from the whole dose curve; as a rule, active = well fitted curve in the direction sought with a large enough effect; inconclusive = small, poorly fitted or top-dose-only effect, or another doubt; inactive = no such curve, though single readings can be large; an effect the other way counts as inactive or inconclusive. Unless noted, % is set by controls: 0 for no effect and ±100 for the full control effect.

SMILES | DT40 TDP1 CPT | TDP1 cell noCPT | HT1080 IDH1KD tx | HT1080-NT tox | ALOX12 inh | IL1B secr inh
CC[C@H]1CN(C(=O)C(C)(C)C)CC[C@H]1CC(=O)N(C)CC#N | x | x | x | x | 4.1%[176 µM] | x
O=C(CCc1c[nH]c2ccccc12)N1CCN(CC(=O)N2CCCCCC2)CC1 | x | x | x | x | -1.9% | x
NS(=O)(=O)c1ccc(CCNc2nc3c(-c4cccc(F)c4)nnn3c3ccccc23)cc1 | u | 11.6µM* | -4.8% | -2.9% | -21.6% | 26.6
COc1ccccc1-c1nc(NCc2cnc(C)cn2)c2ccccc2n1 | 16.4µM* | u | x | x | 20µM* | x
CCc1nc2c(OCc3ccccc3)cccn2c1N(C)C(=O)C(C)C | u | u | 13.9% | 12.5% | 6.8% | 213.4
COc1ccccc1N1CCN(c2ncc3c(n2)CCN(Cc2ccccc2C)C3)CC1 | -12.3% | 5.3% | x | x | -11.6% | x
CN(C)c1cccc(Oc2nnnn2[C@H]2CO[C@H]3[C@@H]2OC[C@@H]3NC(=O)Nc2cccc3ccccc23)c1 | x | x | x | x | -0.5% | x
CC1=CC(C)(C)Nc2ccc(OC(=O)CCN3C(=O)c4ccccc4C3=O)cc21 | 3.26µM* | 3.66µM* | u | u | -0.6% | -98.9*
Cc1cc(Cl)ccc1NC(=O)CN1CCC(C(O)(c2ccccc2)c2ccccc2)CC1 | u | u | u | u | 21.7% | -60.8*
O=C(NCCCO)c1nc2ccccc2s1 | -18.5% | 3.5% | 3.0% | 5.6% | 35.5% | 53.1
COc1ccc(-c2ccc3c(c2)S(=O)(=O)c2cccc(C(=O)NCCOc4ccccc4Cl)c2C3=O)cc1OC | 23.1µM* | 23.1µM* | 8.2% | -2.5% | -10.7% | 158.7
CN(Cc1nnc2n1CCCCC2)C(=O)c1n[nH]c(=O)c2ccccc12 | x | x | x | x | 18.2% | x
COc1ccccc1NC(=S)N(CCN1CCCCCC1)Cc1cccs1 | u | 9.2µM* | -7.0% | -10.5% | i | -13.0
Cc1cc(F)ccc1S(=O)(=O)Nc1ccccc1C(=O)NCc1ccccn1 | 3.8% | -9.2% | -3.5% | -17.5% | -4.6% | 12.3
O=C(Nc1ccc(Br)cc1)C1CCCN1S(=O)(=O)c1cccs1 (configuration not stated) | 20.6µM* | 13µM* | -15.8% | -11.8% | 0.0% | 5.7
NS(=O)(=O)c1cccc(Nc2nc3ccccc3nc2NS(=O)(=O)c2ccc(Cl)cc2)c1 | -23.5% | -17.4% | 20.6µM* | 18.4µM* | u | u
CC1CC(C)CN(c2nc(NCc3ccco3)nc(N)c2[N+](=O)[O-])C1 (configuration not stated) | 16.4µM* | 14.6µM* | 7.8% | 3.6% | -28.9% | 20.7
CCCCCSc1nc2c(c(=O)[nH]c(=O)n2C)n1Cc1ccccc1Cl | x | x | x | x | 6.9% | x
CCOc1ccc(NC(=O)Cn2sc3nc(C)cc(C)c3c2=O)cc1 | 2.06µM* | 2.59µM* | 12.0% | 20.5% | x | -88.6*
COc1cc(C2CC(=O)N3CN(c4cccc(Cl)c4)CSC3=C2C#N)ccc1O (configuration not stated) | x | x | x | x | 17.8µM* | x
CCC(C)Cc1c(C)sc2nc(CNc3ccc(OC)cc3)[nH]c(=O)c12 (configuration not stated) | x | x | x | x | 1.7% | x
COc1cc(OC)c(N(C)C(=O)CSc2c3c(nc4ccc(Cl)cc24)CCCC3)cc1Cl | 18.4µM* | u | x | x | -6.3% | x
O=C1[C@@H]2C[C@@H](O)CN2C2(CN(Cc3cccc(F)c3)C2)C(=O)N1Cc1ccccc1F | x | x | x | x | 0.1%[176 µM] | x
Cc1cc(NC(=O)NC(=O)c2ccccc2NC(=O)CN(C)C)ccc1Oc1ncc(Br)cn1 | 3.66µM* | 4.11µM* | u | u | -13.4% | 59.8
